According to paper PMC7862700, “An all-to-all approach to the identification of sequence-specific readers for epigenetic DNA modifications on cytosine”:

How the values were obtained:
Test in all cases: DAPPL (digital affinity profiling via proximity ligation, sequencing); 10 mM Tris-HCl pH 7.5, 50 mM NaCl, 1 mM DTT, 4% glycerol, room temperature, 30 min; GST-TFs on glutathione beads, 16-mer random dsDNA library, 0.1% formaldehyde crosslink after washing; high values mean tight binding
[1] = biological target: T1, FLI1 (Homo sapiens, UniProt Q01543 1-452); settings: protein: recombinant; tags: N-terminal GST; dsDNA, one strand shown
T1 sequence: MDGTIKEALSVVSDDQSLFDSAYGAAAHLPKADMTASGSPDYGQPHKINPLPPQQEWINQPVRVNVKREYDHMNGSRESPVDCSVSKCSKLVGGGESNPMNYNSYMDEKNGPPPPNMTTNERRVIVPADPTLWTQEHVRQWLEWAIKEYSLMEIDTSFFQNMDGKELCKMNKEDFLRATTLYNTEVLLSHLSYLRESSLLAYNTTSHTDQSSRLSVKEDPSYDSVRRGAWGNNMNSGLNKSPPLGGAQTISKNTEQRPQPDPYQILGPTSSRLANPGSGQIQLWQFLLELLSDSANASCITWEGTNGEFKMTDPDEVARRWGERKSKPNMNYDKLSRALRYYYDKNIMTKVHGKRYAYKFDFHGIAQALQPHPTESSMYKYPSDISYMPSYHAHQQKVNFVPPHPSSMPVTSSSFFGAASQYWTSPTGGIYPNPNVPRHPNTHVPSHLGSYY
Method in brief: (§1)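 Human transcription factors fused to GST were expressed in yeast, captured on glutathione beads, given DNA barcodes and pooled with a GST-only negative control. Pools were incubated with 200 nmole of a 16-mer random double-stranded DNA library in Tris/NaCl/DTT/glycerol buffer at room temperature for 30 min. They were then washed, crosslinked with 0.1% formaldehyde, proximity-ligated (BsaI/T4 ligase, 1 h, 37 °C), PCR-amplified and sequenced on an Illumina NextSeq500. Binding signal is each 6-mer's read frequency for a factor divided by its frequency for the GST control.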

[2] = biological target: T2, ELK1 (Homo sapiens, UniProt P19419 1-428); settings: protein: recombinant; tags: N-terminal GST; dsDNA, one strand shown
T2 sequence: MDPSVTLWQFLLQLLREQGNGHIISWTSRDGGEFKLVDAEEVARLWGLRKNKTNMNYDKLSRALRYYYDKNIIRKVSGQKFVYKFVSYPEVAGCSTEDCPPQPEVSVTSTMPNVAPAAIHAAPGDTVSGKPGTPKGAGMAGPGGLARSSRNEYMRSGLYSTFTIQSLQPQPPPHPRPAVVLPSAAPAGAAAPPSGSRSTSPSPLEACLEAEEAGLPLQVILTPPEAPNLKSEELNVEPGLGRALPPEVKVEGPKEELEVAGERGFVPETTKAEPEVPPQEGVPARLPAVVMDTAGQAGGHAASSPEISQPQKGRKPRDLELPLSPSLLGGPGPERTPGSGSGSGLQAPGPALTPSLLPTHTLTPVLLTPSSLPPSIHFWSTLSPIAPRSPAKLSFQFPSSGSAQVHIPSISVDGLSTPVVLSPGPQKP
Method in brief: as §1

[3] = biological target: T3, GABPA (Homo sapiens, UniProt Q06546 1-454); settings: protein: recombinant; tags: N-terminal GST; dsDNA, one strand shown
T3 sequence: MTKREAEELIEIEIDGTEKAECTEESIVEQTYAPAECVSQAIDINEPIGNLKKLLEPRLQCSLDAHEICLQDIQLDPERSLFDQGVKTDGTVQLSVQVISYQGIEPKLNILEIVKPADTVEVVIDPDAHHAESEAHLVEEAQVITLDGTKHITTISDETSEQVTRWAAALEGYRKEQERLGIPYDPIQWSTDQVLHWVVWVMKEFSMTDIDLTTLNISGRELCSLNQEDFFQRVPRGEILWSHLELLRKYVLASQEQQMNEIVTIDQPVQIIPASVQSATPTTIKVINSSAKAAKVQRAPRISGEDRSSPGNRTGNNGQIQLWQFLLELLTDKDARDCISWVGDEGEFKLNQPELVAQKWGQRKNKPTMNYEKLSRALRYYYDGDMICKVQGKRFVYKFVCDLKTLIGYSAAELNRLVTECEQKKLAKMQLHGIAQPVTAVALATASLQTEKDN
Method in brief: as §1

[4] = biological target: T4, ERG (Homo sapiens, UniProt P11308 1-479); settings: protein: recombinant; tags: N-terminal GST; dsDNA, one strand shown
T4 sequence: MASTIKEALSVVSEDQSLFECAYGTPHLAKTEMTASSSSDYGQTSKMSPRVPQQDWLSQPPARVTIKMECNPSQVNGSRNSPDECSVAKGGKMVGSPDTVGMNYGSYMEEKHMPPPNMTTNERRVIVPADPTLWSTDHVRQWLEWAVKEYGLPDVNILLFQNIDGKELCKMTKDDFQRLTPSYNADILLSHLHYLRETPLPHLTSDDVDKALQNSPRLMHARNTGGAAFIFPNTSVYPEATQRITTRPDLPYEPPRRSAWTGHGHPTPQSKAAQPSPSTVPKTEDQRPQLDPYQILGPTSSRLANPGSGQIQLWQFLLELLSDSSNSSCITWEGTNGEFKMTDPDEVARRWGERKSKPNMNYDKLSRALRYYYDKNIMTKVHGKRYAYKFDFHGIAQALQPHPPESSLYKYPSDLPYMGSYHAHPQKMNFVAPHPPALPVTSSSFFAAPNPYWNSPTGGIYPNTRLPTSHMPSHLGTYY
Method in brief: as §1

[5] = biological target: ELF1 (Homo sapiens, UniProt P32519 1-619); settings: protein: recombinant; tags: N-terminal GST; dsDNA, one strand shown
ELF1, sequence (P32519 whole entry): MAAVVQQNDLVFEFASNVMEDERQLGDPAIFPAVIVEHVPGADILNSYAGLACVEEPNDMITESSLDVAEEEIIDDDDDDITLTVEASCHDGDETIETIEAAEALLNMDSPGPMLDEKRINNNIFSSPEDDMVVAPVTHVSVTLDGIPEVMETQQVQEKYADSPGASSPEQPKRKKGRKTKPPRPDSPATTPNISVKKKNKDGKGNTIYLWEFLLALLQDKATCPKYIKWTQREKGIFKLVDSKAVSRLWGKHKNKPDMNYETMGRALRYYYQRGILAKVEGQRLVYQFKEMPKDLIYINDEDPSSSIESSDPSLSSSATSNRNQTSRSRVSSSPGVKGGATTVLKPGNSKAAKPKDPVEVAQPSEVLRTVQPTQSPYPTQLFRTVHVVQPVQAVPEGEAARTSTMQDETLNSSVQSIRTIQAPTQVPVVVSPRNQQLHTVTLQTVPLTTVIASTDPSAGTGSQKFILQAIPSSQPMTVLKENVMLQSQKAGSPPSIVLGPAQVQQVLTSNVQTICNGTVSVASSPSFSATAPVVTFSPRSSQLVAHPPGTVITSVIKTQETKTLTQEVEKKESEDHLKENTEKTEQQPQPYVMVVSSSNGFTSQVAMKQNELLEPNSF
Method in brief: as §1

[6] = biological target: T5, EHF (Homo sapiens, UniProt Q9NZC4 1-300); settings: protein: recombinant; tags: N-terminal GST; dsDNA, one strand shown
T5 sequence: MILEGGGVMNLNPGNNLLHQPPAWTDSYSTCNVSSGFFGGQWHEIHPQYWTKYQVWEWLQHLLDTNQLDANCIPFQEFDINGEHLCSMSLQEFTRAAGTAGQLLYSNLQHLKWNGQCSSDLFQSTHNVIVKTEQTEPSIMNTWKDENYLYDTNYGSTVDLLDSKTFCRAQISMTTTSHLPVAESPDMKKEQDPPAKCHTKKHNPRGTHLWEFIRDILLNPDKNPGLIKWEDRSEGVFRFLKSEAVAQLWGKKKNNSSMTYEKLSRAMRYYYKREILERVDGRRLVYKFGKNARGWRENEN
Method in brief: as §1

[7] = biological target: SPI1 (Homo sapiens, UniProt P17947 1-270); settings: protein: recombinant; tags: N-terminal GST; dsDNA, one strand shown
Method in brief: as §1

[8] = biological target: SPIB (Homo sapiens, UniProt Q01892 1-262); settings: protein: recombinant; tags: N-terminal GST; dsDNA, one strand shown
SPIB, sequence (Q01892 whole entry): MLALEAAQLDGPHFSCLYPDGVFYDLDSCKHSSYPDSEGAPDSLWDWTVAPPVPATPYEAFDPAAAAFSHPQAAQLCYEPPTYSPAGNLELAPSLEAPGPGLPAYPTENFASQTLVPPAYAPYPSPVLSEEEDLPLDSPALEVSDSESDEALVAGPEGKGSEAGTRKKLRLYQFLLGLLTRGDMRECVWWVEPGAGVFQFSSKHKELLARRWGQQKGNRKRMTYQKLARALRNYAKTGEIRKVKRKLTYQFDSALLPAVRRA
Method in brief: as §1

[9] = biological target: T6, ELK3 (Homo sapiens, UniProt P41970 1-407); settings: protein: recombinant; tags: N-terminal GST; dsDNA, one strand shown
T6 sequence: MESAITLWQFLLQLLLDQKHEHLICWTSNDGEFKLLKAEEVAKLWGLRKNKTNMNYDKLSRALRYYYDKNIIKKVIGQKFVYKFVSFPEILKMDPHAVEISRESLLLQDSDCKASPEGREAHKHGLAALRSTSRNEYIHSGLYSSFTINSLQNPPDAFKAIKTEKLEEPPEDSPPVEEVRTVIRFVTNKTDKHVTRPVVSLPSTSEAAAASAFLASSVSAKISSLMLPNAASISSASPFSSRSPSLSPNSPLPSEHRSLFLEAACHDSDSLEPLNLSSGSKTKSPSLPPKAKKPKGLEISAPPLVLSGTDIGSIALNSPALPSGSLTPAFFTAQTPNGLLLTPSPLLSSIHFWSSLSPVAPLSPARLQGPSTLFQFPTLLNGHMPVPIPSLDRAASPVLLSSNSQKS
Method in brief: as §1

[10] = biological target: T7, FEV (Homo sapiens, UniProt Q99581 1-238); settings: protein: recombinant; tags: N-terminal GST; dsDNA, one strand shown
T7 sequence: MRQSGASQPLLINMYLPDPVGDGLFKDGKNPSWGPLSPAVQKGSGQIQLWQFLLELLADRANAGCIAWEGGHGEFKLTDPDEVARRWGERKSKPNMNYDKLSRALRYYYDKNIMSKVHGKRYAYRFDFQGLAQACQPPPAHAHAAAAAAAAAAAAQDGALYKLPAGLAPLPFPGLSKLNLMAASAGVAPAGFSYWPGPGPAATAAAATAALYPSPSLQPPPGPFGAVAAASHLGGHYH
Method in brief: as §1

[11] = biological target: ETV5 (Homo sapiens, UniProt P41161 1-510); settings: protein: recombinant; tags: N-terminal GST; dsDNA, one strand shown
ETV5, sequence (P41161 whole entry): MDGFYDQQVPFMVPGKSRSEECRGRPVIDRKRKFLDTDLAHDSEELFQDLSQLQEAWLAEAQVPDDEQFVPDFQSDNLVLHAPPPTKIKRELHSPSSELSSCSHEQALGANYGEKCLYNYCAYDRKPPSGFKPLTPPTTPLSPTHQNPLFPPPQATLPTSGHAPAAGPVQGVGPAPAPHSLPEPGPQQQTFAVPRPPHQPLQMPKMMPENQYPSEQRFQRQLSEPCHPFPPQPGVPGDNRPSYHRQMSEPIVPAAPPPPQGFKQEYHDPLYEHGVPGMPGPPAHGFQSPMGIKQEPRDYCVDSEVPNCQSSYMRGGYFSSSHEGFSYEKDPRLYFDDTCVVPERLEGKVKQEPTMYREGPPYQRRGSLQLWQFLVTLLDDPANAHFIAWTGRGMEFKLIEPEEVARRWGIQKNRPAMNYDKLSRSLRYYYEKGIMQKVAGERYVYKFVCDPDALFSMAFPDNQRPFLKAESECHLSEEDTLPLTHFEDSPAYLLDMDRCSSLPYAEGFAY
Method in brief: as §1

[12] = biological target: HSF1 (Homo sapiens, UniProt Q00613 1-529); settings: protein: recombinant; tags: N-terminal GST; chain copies: 3; dsDNA, one strand shown
HSF1, sequence (Q00613 whole entry): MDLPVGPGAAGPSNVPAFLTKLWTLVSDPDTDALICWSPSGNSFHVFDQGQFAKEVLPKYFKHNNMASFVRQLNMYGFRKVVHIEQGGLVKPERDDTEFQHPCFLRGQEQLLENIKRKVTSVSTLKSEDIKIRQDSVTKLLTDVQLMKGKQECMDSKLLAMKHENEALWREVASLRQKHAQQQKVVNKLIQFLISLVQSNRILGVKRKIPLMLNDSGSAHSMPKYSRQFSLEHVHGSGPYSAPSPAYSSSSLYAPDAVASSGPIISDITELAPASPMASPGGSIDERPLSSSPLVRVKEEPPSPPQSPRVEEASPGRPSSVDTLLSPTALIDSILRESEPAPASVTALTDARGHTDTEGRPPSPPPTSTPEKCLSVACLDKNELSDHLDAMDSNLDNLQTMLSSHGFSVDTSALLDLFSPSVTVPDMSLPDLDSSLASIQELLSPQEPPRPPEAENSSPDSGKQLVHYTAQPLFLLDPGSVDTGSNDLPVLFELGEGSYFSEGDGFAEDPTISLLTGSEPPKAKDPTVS
Method in brief: as §1

[13] = biological target: T8, SPIC (Homo sapiens, UniProt Q8N5J4 1-248); settings: protein: recombinant; tags: N-terminal GST; dsDNA, one strand shown
T8 sequence: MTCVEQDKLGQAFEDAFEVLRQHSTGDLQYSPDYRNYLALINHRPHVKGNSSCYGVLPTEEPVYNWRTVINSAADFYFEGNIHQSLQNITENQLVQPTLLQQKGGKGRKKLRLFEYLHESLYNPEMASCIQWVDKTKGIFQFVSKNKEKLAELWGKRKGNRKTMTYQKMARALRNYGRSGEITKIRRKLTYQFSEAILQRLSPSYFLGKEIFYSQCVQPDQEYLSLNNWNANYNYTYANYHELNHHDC
Method in brief: as §1

[14] = biological target: ELF4 (Homo sapiens, UniProt Q99607 1-663); settings: protein: recombinant; tags: N-terminal GST; dsDNA, one strand shown
ELF4, sequence (Q99607 whole entry): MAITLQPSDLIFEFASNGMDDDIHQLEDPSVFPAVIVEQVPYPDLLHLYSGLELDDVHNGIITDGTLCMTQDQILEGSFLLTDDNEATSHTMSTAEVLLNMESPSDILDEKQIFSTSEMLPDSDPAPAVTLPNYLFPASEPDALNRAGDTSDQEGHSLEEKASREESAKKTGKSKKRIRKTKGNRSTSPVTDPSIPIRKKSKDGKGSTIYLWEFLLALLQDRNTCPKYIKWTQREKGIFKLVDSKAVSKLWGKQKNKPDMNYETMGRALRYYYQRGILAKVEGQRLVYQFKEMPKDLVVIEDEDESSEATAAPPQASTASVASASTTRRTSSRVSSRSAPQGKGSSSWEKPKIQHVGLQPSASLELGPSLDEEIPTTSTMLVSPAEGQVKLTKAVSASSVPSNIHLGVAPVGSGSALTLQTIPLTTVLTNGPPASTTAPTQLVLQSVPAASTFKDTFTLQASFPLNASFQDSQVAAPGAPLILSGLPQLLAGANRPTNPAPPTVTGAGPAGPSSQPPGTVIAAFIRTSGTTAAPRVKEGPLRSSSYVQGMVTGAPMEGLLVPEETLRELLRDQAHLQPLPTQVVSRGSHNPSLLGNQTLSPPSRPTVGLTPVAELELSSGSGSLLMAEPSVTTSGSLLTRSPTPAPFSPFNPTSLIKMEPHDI
Method in brief: as §1

[15] = biological target: T9, ELK4 (Homo sapiens, UniProt P28324-2 1-405); settings: protein: recombinant; tags: N-terminal GST; dsDNA, one strand shown
T9 sequence: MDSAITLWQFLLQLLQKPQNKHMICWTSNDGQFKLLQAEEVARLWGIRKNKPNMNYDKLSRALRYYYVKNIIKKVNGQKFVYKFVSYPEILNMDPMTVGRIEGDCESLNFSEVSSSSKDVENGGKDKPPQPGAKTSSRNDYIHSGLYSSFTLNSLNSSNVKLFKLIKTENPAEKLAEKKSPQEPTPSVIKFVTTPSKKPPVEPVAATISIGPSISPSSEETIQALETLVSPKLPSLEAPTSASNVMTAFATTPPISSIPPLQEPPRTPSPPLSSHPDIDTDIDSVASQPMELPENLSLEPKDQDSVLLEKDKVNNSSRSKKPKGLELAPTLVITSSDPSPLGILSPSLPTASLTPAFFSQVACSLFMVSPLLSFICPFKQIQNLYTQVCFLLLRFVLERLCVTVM
Method in brief: as §1

[16] = biological target: T10, ETV2 (Homo sapiens, UniProt O00321 1-342); settings: protein: recombinant; tags: N-terminal GST; dsDNA, one strand shown
T10 sequence: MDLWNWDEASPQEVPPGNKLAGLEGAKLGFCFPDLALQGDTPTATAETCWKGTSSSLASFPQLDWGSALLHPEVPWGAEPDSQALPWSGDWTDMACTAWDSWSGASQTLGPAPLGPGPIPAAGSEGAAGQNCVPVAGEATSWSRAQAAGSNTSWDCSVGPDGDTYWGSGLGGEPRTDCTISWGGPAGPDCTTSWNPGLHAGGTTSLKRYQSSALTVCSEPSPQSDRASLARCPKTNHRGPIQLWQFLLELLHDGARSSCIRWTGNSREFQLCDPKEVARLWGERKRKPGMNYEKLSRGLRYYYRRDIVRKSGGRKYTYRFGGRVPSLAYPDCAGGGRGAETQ
Method in brief: as §1

[17] = biological target: T11, ELF3 (Homo sapiens, UniProt P78545 1-371); settings: protein: recombinant; tags: N-terminal GST; dsDNA, one strand shown
T11 sequence: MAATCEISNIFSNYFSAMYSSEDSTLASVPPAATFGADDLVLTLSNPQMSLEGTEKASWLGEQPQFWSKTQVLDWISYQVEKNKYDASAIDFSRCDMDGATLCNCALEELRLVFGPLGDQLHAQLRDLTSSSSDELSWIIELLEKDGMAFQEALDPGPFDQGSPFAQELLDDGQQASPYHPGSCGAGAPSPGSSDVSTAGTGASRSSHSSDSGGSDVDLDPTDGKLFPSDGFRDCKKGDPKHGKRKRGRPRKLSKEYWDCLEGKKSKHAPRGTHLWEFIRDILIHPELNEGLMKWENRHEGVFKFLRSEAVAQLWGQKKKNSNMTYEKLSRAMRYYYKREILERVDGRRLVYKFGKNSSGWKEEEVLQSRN
Method in brief: as §1

[18] = biological target: CRX (Homo sapiens, UniProt O43186 1-299); settings: protein: recombinant; tags: N-terminal GST; dsDNA, one strand shown
CRX, sequence (O43186 whole entry): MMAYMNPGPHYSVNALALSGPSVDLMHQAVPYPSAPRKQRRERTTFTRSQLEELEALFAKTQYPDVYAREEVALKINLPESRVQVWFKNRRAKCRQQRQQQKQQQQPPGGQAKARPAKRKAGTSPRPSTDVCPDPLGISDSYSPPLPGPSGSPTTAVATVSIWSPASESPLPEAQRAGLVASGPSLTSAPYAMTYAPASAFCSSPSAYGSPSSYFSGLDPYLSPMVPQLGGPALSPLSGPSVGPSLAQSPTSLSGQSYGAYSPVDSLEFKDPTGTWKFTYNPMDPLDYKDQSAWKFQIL
Method in brief: as §1

[19] = biological target: ETV1 (Homo sapiens, UniProt P50549 1-477); settings: protein: recombinant; tags: N-terminal GST; dsDNA, one strand shown
ETV1, sequence (P50549 whole entry): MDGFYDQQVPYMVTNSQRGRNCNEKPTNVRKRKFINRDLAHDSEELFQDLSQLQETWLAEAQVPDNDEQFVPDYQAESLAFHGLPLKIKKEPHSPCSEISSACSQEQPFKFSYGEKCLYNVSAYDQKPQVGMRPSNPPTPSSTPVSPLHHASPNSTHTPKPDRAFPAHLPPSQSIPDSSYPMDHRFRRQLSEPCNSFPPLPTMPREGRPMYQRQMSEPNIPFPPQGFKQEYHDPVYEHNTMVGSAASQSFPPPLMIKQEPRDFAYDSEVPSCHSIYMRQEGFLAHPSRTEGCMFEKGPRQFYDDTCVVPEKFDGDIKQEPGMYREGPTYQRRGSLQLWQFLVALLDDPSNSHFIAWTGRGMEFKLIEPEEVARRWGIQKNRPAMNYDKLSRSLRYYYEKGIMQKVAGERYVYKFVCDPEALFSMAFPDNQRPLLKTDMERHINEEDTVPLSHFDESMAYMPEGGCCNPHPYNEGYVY
Method in brief: as §1

Sequence: AATTAA
- binding signal [1]: 1.26 fold enrichment (6-mer frequency, TF over GST control)
- binding signal [2]: 1.2 fold enrichment (6-mer frequency, TF over GST control)
- binding signal [3]: 1.22 fold enrichment (6-mer frequency, TF over GST control)
- binding signal [4]: 1.26 fold enrichment (6-mer frequency, TF over GST control)
- binding signal [5]: 1.27 fold enrichment (6-mer frequency, TF over GST control)
- binding signal [6]: 1.22 fold enrichment (6-mer frequency, TF over GST control)
- binding signal [7]: 1.26 fold enrichment (6-mer frequency, TF over GST control)
- binding signal [8]: 1.21 fold enrichment (6-mer frequency, TF over GST control)
- binding signal [9]: 1.31 fold enrichment (6-mer frequency, TF over GST control)
- binding signal [10]: 1.14 fold enrichment (6-mer frequency, TF over GST control)
- binding signal [11]: 1.29 fold enrichment (6-mer frequency, TF over GST control)
- binding signal [12]: 1.74 fold enrichment (6-mer frequency, TF over GST control)
- binding signal [13]: 1.24 fold enrichment (6-mer frequency, TF over GST control)
- binding signal [14]: 1.26 fold enrichment (6-mer frequency, TF over GST control)
- binding signal [15]: 1.26 fold enrichment (6-mer frequency, TF over GST control)
- binding signal [16]: 1.2 fold enrichment (6-mer frequency, TF over GST control)
- binding signal [17]: 1.24 fold enrichment (6-mer frequency, TF over GST control)
- binding signal [18]: 2.5 fold enrichment (6-mer frequency, TF over GST control)
- binding signal [19]: 1.26 fold enrichment (6-mer frequency, TF over GST control)
